Measurements: PubChem BioAssay (Tox21)
Records with an inconclusive call do not appear. Where a call stands in place of a potency, no number is given. Values without a mark were called inactive. The source made the active and inactive calls. Unless noted, calls follow the shape of the dose curve; as a rule, active = well fitted curve in the direction sought with a large enough effect in the repeat runs; inconclusive = weak or mixed curves; inactive = no such curve, though single readings can be large; an effect the other way counts as inactive or inconclusive.

Columns and labels:
[1] = qHTS assay to identify small molecule agonists of the NFkB signaling pathway (AID 1159509; active = well fitted curve in the direction sought with a large enough effect in the signal ratio in the repeat runs, not every such curve was filed as active; the % refers to the signal ratio; also: series mostly up to about 61 µM)
Outline: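 Agonist activity was read as beta-lactamase-driven FRET change (460 and 530 nm emission, 405 nm excitation) following 1.5 hr substrate loading at room temperature. Beforehand, ME-180 NFkB-bla reporter cells were treated with compounds for 5 hr at 37 C.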

[2] = qHTS assay to identify small molecule agonists of the NFkB signaling pathway - cell viability counter screen (AID 1159515; calls by dose curve; also: series mostly up to about 61 µM; nearly all actives have a fitted effect of over 55% in size)
Outline: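 Parallel cytotoxicity counter screen in ME-180 cells carrying an NFkB-response-element beta-lactamase reporter, 2,000 cells/well. Compound exposure lasted 5 hr at 37 C, 5% CO2. Cell viability was quantified by CellTiter-Glo luminescence.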

[3] = qHTS assay to identify small molecule agonists of the endoplasmic reticulum stress response signaling pathway (AID 1159516; active = well fitted activation curve with a large enough effect in the signal ratio in the repeat runs, not every such curve was filed as active; the % refers to the signal ratio)
Outline: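 Using a HeLa line with an ESRE-driven beta-lactamase gene, agonist activity was measured by FRET substrate fluorescence (460 and 530 nm emission) after cells were treated with compounds for 5 hr at 37 C and 5% CO2.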

[4] = qHTS assay to identify small molecule agonists of the endoplasmic reticulum stress response signaling pathway - cell viability counter screen (AID 1159517; calls by dose curve;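 also: HeLa cells carrying an ER stress response element beta-lactamase reporter; series mostly up to about 61 µM; nearly all actives have a fitted effect of over 50% in size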)
Outline: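 In parallel with the ESRE reporter read, cytotoxicity was scored by CellTiter-Glo luminescence (30 min, room temperature) on HeLa ESRE-bla cells dosed for 5 hr.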

[5] = qHTS assay to identify small molecule antagonists of the retinoid-related orphan receptor gamma (ROR-gamma) signaling pathway - cell viability counter screen (AID 1159520); also: nearly all actives have a fitted effect of over 50% in size
Outline: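 Tet-on ROR gamma CHO cells were given compounds for 2 hr, then doxycycline hyclate at 1 uM final, and incubated 16 hr at 37 C. Viability was measured as ATP content by CellTiter-Glo luminescence.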

[6] = biological target: Nuclear receptor ROR-gamma (Homo sapiens) (UniProt P51449); assay: qHTS assay to identify small molecule antagonists of the retinoid-related orphan receptor gamma (ROR-gamma) signaling pathway (AID 1159521; also: nearly all actives have a fitted effect of over 50% in size; also: potency is read from the fitted curve at half-maximal effect;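 as to activity change, negative = inhibition: CHO cells with doxycycline inducible ROR-gamma driving an RORE luciferase reporter; top concentration of the series differs between compounds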)
Outline: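 Cells were plated, rested 4 h at 37 C, exposed to compounds for 2 h, then given 1 uM final doxycycline hyclate to induce RORγ expression. After 16 h, ONE-Glo luminescence from the ROR response element reporter was measured.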

[7] = qHTS assay to identify small molecule agonists of the AP-1 signaling pathway - cell viability counter screen (AID 1159525; calls by dose curve; also: nearly all actives have a fitted effect of over 55% in size)
Outline: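 Same-well cytotoxicity counter screen of the Tox21 10K library in ME-180 cells. The readout is ATP-dependent luminescence after 5 h compound treatment. Data are normalised to DMSO and tetra n-octyl ammonium bromide controls.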

[8] = qHTS assay to identify small molecule agonists of the RXR signaling pathway - cell viability counter screen (AID 1159529);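 also: HEK 293T cells carrying an RXR-alpha UAS beta-lactamase reporter; series mostly up to about 77 µM; nearly all actives have a fitted effect of over 50% in size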
Outline: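 Steps: seed RXR-alpha-UAS-bla HEK 293T cells in assay medium containing 2% charcoal-stripped FBS; incubate 5 hr; add compounds in DMSO; incubate 16 hr at 37 C; after the bla read, add CellTiter-Glo and read luminescence at 30 min.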

[9] = qHTS assay to identify small molecule antagonists of the retinoid acid receptor (RAR) signaling pathway - cell viability counter screen (AID 1159551); also: nearly all actives have a fitted effect of over 35% in size
Outline: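 ATP-based viability, C3RL4 cells, 6 h at 37 C with 1 uM final retinol co-added after compound; luminescence read 30 min post CellTiter-Glo, RT.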

[10] = qHTS assay to identify small molecule antagonists of the retinoic acid receptor (RAR) signaling pathway (AID 1159552; also: nearly all actives have a fitted effect of over 50% in size; also: potency is read from the fitted curve at half-maximal effect)
Outline: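 Retinol at 1 uM final stimulated RARE-luciferase expression in C3RL4 cells exposed to test compounds for 6 hr at 37 C. Reduced luminescence, read 30 min after detection reagent, indicated pathway antagonism.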

[11] = qHTS assay to identify small molecule agonists of the retinoic acid receptor (RAR) signaling pathway (AID 1159553); also: potency is read from the fitted curve at half-maximal effect
Outline: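 Quantitative high-throughput format: the Tox21 10K library was tested on C3RL4 RARE-luciferase cells for 6 hr at 37 C and 5% CO2, with luminescence measured after a 30 min room-temperature reagent step.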

[12] = qHTS assay to identify small molecule antagonists of the vitamin D receptor (VDR) signaling pathway - cell viability counter screen (AID 743225); also: nearly all actives have a fitted effect of over 50% in size
Outline: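 HEK293T VDR-bla; cpd + 1a,25-(OH)2D3 3 nM final, 16 h 37C/5% CO2; B/G FRET substrate 2 h RT; then CellTiter-Glo 30 min RT, luminescence.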

[13] = qHTS assay to identify small molecule antagonists of the estrogen related receptor (ERR) signaling pathway - cell viability counter screen (AID 1224818);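 also: series mostly up to about 46 µM; viability measured after 17.5 h of compound exposure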
Outline: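 Quantitative high-throughput viability counter screen in ERR cells. Compounds (DMSO) incubated 17.5 h at 37 C; read-out was CellTiter-Fluor fluorescence.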

[14] = qHTS assay to identify small molecule antagonists of the estrogen related receptor signaling pathway with the pleiotropic PPARgamma coactivator (PGC) cell viability counter screen (AID 1224822; also: series mostly up to about 46 µM)
Outline: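 Cytotoxicity in the PGC/ERR cell line is assessed with CellTiter-Fluor, read as fluorescence intensity 30 min after reagent addition, following 17.5 h compound treatment at 37 C.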

[15] = biological target: Retinoic acid receptor RXR-alpha (Homo sapiens) (UniProt P19793); assay: qHTS assay to identify small molecule agonists of the RXR signaling pathway (AID 1159527; calls by dose curve; also: nearly all actives have a fitted effect of over 35% in size)
Outline: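 Cells plated at 2,000/well, rested 5 hr at 37 C, pin-dosed with DMSO compound solutions, incubated 16 hr, then loaded with B/G FRET substrate for 2 hr at RT before dual-emission fluorescence reading.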

[16] = qHTS assay to identify small molecule agonists of the AP-1 signaling pathway (AID 1159526; calls by dose curve)

Chain of Retinoic acid receptor RXR-alpha (Homo sapiens) (P19793 whole entry, looked up): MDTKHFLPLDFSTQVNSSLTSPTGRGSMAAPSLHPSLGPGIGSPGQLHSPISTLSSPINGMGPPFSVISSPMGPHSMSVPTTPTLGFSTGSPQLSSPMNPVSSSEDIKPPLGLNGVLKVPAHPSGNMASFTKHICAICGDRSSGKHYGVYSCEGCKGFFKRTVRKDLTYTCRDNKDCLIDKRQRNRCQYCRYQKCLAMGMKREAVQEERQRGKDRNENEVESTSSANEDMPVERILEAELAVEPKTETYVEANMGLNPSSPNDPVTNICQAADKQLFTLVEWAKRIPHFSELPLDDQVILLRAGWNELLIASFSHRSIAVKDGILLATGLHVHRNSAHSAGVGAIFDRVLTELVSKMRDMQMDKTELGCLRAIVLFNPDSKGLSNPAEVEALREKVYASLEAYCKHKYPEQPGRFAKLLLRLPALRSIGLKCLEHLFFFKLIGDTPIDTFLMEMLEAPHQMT

Structure (SMILES)	outcome [1]	outcome [2]	outcome [3]	outcome [4]	Potency [5]	Potency [6]	outcome [7]	Potency [8]	outcome [9]	Potency [10]	Potency [11]	Potency [12]	outcome [13]	outcome [14]	Potency [15]	Potency [16]	activity, negative = cytotoxicity [5]	activity change, negative = inhibition [6]	activation [16]	activity change, negative = cytotoxicity [9]
CCOC(=O)CS	inactive	inactive	inactive	inactive	inactive	inactive	inactive	inactive	inactive	28.1 µM (active)	inactive	–	–	–	–	–	–	–	–	–
CC(=O)Oc1cc(C(C)C)c(OCCN(C)C)cc1C	inactive	inactive	inactive	inactive	inactive	inactive	inactive	inactive	inactive	–	–	inactive	inactive	inactive	–	–	–	–	–	–
CCCCNC(=S)NCCCC	inactive	inactive	inactive	inactive	inactive	inactive	inactive	inactive	inactive	inactive	–	inactive	–	–	–	–	–	–	–	–
CC[C@H]1CC[C@H](NCc2cc3c(cc2OC)[C@H]2C[C@H]2C(=O)N3C)[C@H](c2ccccc2)N1	inactive	inactive	inactive	inactive	inactive	30.6 µM (active)	inactive	inactive	inactive	13.7 µM (active)	–	inactive	–	–	–	–	–	–	–	–
O=c1[nH]cnc2c1ncn2[C@@H]1O[C@H](CO)[C@@H](O)[C@H]1O	inactive	inactive	inactive	inactive	inactive	inactive	inactive	–	–	–	–	inactive	–	–	inactive	–	–	–	–	–
Cc1cc2nc(N)sc2cc1C	inactive	inactive	inactive	inactive	inactive	inactive	inactive	–	inactive	inactive	1.38 µM (active)	inactive	–	–	inactive	–	–	–	–	–
CC(C)=CCCC(C)CCOC=O (stereo not given)	inactive	inactive	inactive	inactive	inactive	inactive	inactive	–	inactive	inactive	–	inactive	–	–	–	–	–	–	–	–
Cc1c[nH]c(=S)[nH]c1=O	inactive	inactive	inactive	inactive	inactive	inactive	inactive	inactive	inactive	inactive	–	inactive	–	–	inactive	–	–	–	–	–
CCCc1c2oc(C(=O)O)cc(=O)c2cc2c(=O)cc(C(=O)O)n(CC)c12	inactive	inactive	inactive	inactive	inactive	inactive	inactive	inactive	inactive	inactive	–	inactive	–	–	inactive	–	–	–	–	–
CCN(CCCc1ccccc1)CCCc1ccccc1	inactive	inactive	inactive	inactive	inactive	inactive	inactive	–	inactive	–	inactive	inactive	–	–	–	–	–	–	–	–
CC(C)c1ccccc1	inactive	inactive	inactive	inactive	inactive	inactive	inactive	inactive	inactive	–	–	inactive	–	–	–	–	–	–	–	–
CCCCCCOc1ccc(N)cc1	inactive	inactive	inactive	inactive	inactive	inactive	inactive	–	inactive	inactive	10.9 µM (active)	inactive	–	–	–	–	–	–	–	–
CCCCCCCCCC#N	inactive	inactive	inactive	inactive	inactive	inactive	inactive	–	inactive	–	–	inactive	–	–	–	–	–	–	–	–
CO[C@@]1(NC(=O)CSCC#N)C(=O)N2C(C(=O)O)=C(CSc3nnnn3C)CS[C@@H]21	inactive	inactive	inactive	inactive	inactive	inactive	–	inactive	inactive	inactive	inactive	inactive	inactive	inactive	inactive	inactive	–	–	–	–
C[C@@H](N)C(=O)O	inactive	inactive	inactive	inactive	inactive	inactive	inactive	inactive	inactive	inactive	–	inactive	–	–	inactive	–	–	–	–	–
Cc1ccc(C(C)C)cc1O	inactive	inactive	inactive	inactive	inactive	inactive	inactive	inactive	inactive	–	–	inactive	–	–	inactive	–	–	–	–	–
CCCCc1ccc2nc(NC(=O)OC)[nH]c2c1	inactive	inactive	inactive	inactive	inactive	inactive	–	inactive	inactive	inactive	8.41 µM (active)	inactive	–	–	–	–	–	–	–	–
Cc1onc(-c2ccccc2)c1C(=O)Cl	inactive	inactive	inactive	inactive	inactive	–	inactive	inactive	inactive	inactive	inactive	inactive	–	–	inactive	inactive	–	–	–	–
CN1C(=O)CC(c2ccccc2)C1=O (stereo not given)	inactive	inactive	inactive	inactive	inactive	–	inactive	inactive	inactive	inactive	inactive	inactive	–	–	inactive	inactive	–	–	–	–
CN(C)C(=O)NC1(c2ccccc2)CCN(CCC[C@]2(c3ccc(Cl)c(Cl)c3)CCCN(C(=O)c3ccccc3)C2)CC1	inactive	inactive	inactive	inactive	–	–	–	–	–	–	–	inactive	–	–	–	–	-2.5% [at 19 µM]	-21% [at 19 µM]	11.5% [at 15.8 µM]	-1.37% [at 19 µM]
CN(C)Cc1ccccc1	inactive	inactive	inactive	inactive	inactive	–	inactive	inactive	inactive	inactive	inactive	inactive	–	–	inactive	inactive	–	–	–	–
Clc1cccc(-c2cc(Cl)cc(Cl)c2)c1	inactive	inactive	inactive	inactive	inactive	inactive	–	–	inactive	inactive	inactive	inactive	–	–	inactive	–	–	–	–	–
CCOC(=O)C1CC(=O)C(=C(O)C2CC2)C(=O)C1 (stereo not given)	inactive	inactive	inactive	inactive	inactive	inactive	–	inactive	inactive	inactive	inactive	inactive	–	–	–	inactive	–	–	–	–
